Records with an inconclusive call do not appear. Calls of active or inactive are those of the source. Calls follow the shape of the dose curve; as a rule, active = well fitted curve in the direction sought with a large enough effect; inconclusive = small, poorly fitted or top-dose-only effect, or another doubt; inactive = no such curve, though single readings can be large; an effect the other way counts as inactive or inconclusive.
Tests used:
HACAT = test: qHTS assay to identify novel small-molecules to repurpose for Merkel cell carcinoma treatment (AID 1296009); conditions: MCC and control cell lines, CellTiter-Glo viability, 72 h; at 44.8 µM (top of the series) unless noted; also: nearly all actives have a fitted effect of over 60% in size
In short: (§1)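 Viability readout: ATP luminescence (CellTiter-Glo) after 72 hr drug exposure at 37 degree celsius. Dose-response format was 8 points for NPC and 11 points for MIPE; data normalized to in-plate controls.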

MCC-13 = test: as above; conditions: MCC and control cell lines, CellTiter-Glo viability, 72 h; series mostly up to 46 µM
In short: as §1

MCC-26 = test: as above; conditions: MCC and control cell lines, CellTiter-Glo viability, 72 h; series mostly up to 46 µM
In short: as §1

MKL-1 = test: as above; conditions: MCC and control cell lines, CellTiter-Glo viability, 72 h; series mostly up to 46 µM
In short: as §1

MKL-2 = test: as above; conditions: MCC and control cell lines, CellTiter-Glo viability, 72 h; series mostly up to 46 µM
In short: as §1

UISO = test: as above; conditions: MCC and control cell lines, CellTiter-Glo viability, 72 h; series mostly up to 46 µM
In short: as §1

WaGa = test: as above; conditions: MCC and control cell lines, CellTiter-Glo viability, 72 h; series mostly up to 46 µM
In short: as §1

C33A = test: Primary qHTS to identify gynecologic anti-cancer compounds using libraries of approved drugs and bioactive compounds (AID 1345084); conditions: Gynecologic cancer cell panel viability, ATPlite luminescence, 48 h; series mostly up to 57.5 µM; also: nearly all actives have a fitted effect of over 55% in size
In short: (§2)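 Cytotoxicity screen measuring ATP content by luciferase luminescence. Each compound is applied at five concentrations for 48 h at 37 C with 5% CO2.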

CAOV3 = test: as above; conditions: Gynecologic cancer cell panel viability, ATPlite luminescence, 48 h; series mostly up to 57.5 µM
In short: as §2

CASKI = test: as above; conditions: Gynecologic cancer cell panel viability, ATPlite luminescence, 48 h; series mostly up to 57.5 µM
In short: as §2

Es-2 = test: as above; conditions: Gynecologic cancer cell panel viability, ATPlite luminescence, 48 h; series mostly up to 57.5 µM
In short: as §2

HeLa = test: as above; conditions: Gynecologic cancer cell panel viability, ATPlite luminescence, 48 h; series mostly up to 57.5 µM
In short: as §2

Hek293T = test: as above; conditions: Gynecologic cancer cell panel viability, ATPlite luminescence, 48 h, control line for the selectivity index; series mostly up to 57.5 µM
In short: as §2

JEG-3 = test: as above; conditions: Gynecologic cancer cell panel viability, ATPlite luminescence, 48 h; series mostly up to 57.5 µM
In short: as §2

OV90 = test: as above; conditions: Gynecologic cancer cell panel viability, ATPlite luminescence, 48 h; series mostly up to 57.5 µM
In short: as §2

PA-1 = test: as above; conditions: Gynecologic cancer cell panel viability, ATPlite luminescence, 48 h; series mostly up to 57.5 µM
In short: as §2

SKOV3 = test: as above; conditions: Gynecologic cancer cell panel viability, ATPlite luminescence, 48 h; series mostly up to 57.5 µM
In short: as §2

Tov-21-G = test: as above; conditions: Gynecologic cancer cell panel viability, ATPlite luminescence, 48 h; series mostly up to 57.5 µM
In short: as §2

Measured: Potency

C[C@@H]1CCC[C@H](C)N1CCCC(O)(c1ccccc1)c1ccccn1 (stereo partly specified)
inactive: all assays above

CN1Cc2cc(C(=O)N3CCC(C4CCNCC4)CC3)ccc2N[C@@H](CC(=O)O)C1=O
inactive: all assays above

CCOc1ncc(F)c(=O)[nH]1
inactive: all assays above

COc1ccccc1N1CCN(CC(O)COc2cc(OC)c(OC)c(OC)c2)CC1 (stereo unspecified)
inactive: all assays above

CC(C)C(=O)Nc1cccc(C(F)(F)F)c1
inactive: all assays above

O=C(O)[C@@H](O)[C@H](O)[C@H](O)[C@@H](O)C(=O)O
inactive: all assays above

CCCCCCn1c(=O)c2c(ncn2C)n(C)c1=O
inactive: all assays above

O=C1c2ccccc2CCc2ccccc21
inactive: all assays above

O=[N+]([O-])c1nccn1CO[C@@H](CO)[C@H](O)CO
inactive: all assays above

CCO[C@H](Cc1ccc(OCCc2ccc(OS(C)(=O)=O)cc2)cc1)C(=O)O
inactive: all assays above

CCCC(=O)O[C@]1(C(=O)COC(=O)CC)CC[C@H]2[C@@H]3CCC4=CC(=O)CC[C@]4(C)[C@H]3[C@@H](O)C[C@@]21C
inactive: HACAT inactive [at 17.4 µM] | MCC-13 | MCC-26 | MKL-1 | MKL-2 | UISO | WaGa | C33A | CAOV3 | CASKI | Es-2 | HeLa | Hek293T | JEG-3 | OV90 | PA-1 | SKOV3 | Tov-21-G

Cc1cnc(NS(=O)(=O)c2ccc(N)cc2)nc1
inactive: all assays above

CCC(=O)O[C@]1(C(=O)COC)[C@@H](C)C[C@H]2[C@@H]3CCC4=CC(=O)C=C[C@]4(C)C3(F)[C@@H](O)C[C@@]21C (stereo partly specified)
inactive: all assays above

COC(=O)C1=C(C)NC(C)=C(C(=O)OCCc2ccc(N3CCN(C(c4ccccc4)c4ccccc4)CC3)cc2)C1c1cccc([N+](=O)[O-])c1 (stereo unspecified)
inactive: all assays above

CC(C)(C)c1cc(C=O)cc(C(C)(C)C)c1O
inactive: all assays above

CCCCC(CC)CNC(=O)CC(C)OC(=O)CCC(=O)O (stereo unspecified)
inactive: all assays above

Cc1oc(=O)oc1COC(=O)[C@@H]1N2C(=O)[C@@H](NC(=O)[C@H](N)c3ccccc3)[C@H]2SC1(C)C
inactive: all assays above
